Results taken from PubChem BioAssay (NCATS).
Inconclusive results are not listed. Entries that show only a call come without a potency. The source made the active and inactive calls. Unless noted, calls come from the whole dose curve; as a rule, active = well fitted curve in the direction sought with a large enough effect; inconclusive = small, poorly fitted or top-dose-only effect, or another doubt; inactive = no such curve, though single readings can be large; an effect the other way counts as inactive or inconclusive.

Legend:
[1] = molecular target: Cytochrome P450 1A2 (Homo sapiens) (UniProt P05177); test: p450-cyp1a2 (AID 410; calls by dose curve; note: potency is the fitted concentration of half-maximal effect)
Cytochrome P450 1A2 (Homo sapiens), sequence (P05177 whole entry, looked up): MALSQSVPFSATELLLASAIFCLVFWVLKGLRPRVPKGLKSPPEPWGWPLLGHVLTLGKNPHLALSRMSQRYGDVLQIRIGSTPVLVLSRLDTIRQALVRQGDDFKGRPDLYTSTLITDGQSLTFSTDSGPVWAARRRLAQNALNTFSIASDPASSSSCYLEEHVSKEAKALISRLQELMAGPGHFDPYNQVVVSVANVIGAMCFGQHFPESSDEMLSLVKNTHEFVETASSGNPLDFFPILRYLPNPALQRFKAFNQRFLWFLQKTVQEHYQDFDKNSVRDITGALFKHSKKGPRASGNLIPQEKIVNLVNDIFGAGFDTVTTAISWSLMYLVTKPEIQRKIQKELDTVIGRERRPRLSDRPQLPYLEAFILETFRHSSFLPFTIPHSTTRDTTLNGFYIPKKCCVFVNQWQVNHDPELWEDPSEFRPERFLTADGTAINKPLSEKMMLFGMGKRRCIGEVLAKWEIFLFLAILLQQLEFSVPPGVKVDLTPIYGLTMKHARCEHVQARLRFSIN
Method in brief: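 O-Demethylation of luciferin 6' methyl ether by human CYP1A2 is monitored as luciferase luminescence. Substrate sits at Km (100uM); enzyme is 20nM. Values are scaled to 57 uM furafylline as maximal inhibition.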

[2] = molecular target: Mitogen-activated protein kinase 10 (Mus musculus) (UniProt Q61831); test: JNK3 AlphaScreen Assay (AID 530; active = well fitted curve in either direction with a large enough effect, not every such curve was filed as active;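 note: kinase came from lysate of stimulated human HepG2 cells; signal reports phosphorylation of biotinylated GST-cJun 1-79 at Ser73 with 10 µM ATP; series mostly up to about 57 µM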)
Method in brief: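 Activity was read by AlphaScreen after JNK3-containing HepG2 lysate (cytokine pre-activated) phosphorylated biotinylated GST-cJun with 10 uM ATP at room temperature. Phospho-Ser73 cJun antibody with Protein-A acceptor beads provided detection.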

[3] = molecular target: 3',5'-cyclic-AMP phosphodiesterase 4B (Homo sapiens) (UniProt Q07343); test: qHTS Assay for Inhibitors of PDE-IV (AID 607; active = well fitted activation curve with a large enough effect in the main read-out, with a control signal flat, not every such curve was filed as active)
3',5'-cyclic-AMP phosphodiesterase 4B (Homo sapiens), sequence (Q07343 whole entry, looked up): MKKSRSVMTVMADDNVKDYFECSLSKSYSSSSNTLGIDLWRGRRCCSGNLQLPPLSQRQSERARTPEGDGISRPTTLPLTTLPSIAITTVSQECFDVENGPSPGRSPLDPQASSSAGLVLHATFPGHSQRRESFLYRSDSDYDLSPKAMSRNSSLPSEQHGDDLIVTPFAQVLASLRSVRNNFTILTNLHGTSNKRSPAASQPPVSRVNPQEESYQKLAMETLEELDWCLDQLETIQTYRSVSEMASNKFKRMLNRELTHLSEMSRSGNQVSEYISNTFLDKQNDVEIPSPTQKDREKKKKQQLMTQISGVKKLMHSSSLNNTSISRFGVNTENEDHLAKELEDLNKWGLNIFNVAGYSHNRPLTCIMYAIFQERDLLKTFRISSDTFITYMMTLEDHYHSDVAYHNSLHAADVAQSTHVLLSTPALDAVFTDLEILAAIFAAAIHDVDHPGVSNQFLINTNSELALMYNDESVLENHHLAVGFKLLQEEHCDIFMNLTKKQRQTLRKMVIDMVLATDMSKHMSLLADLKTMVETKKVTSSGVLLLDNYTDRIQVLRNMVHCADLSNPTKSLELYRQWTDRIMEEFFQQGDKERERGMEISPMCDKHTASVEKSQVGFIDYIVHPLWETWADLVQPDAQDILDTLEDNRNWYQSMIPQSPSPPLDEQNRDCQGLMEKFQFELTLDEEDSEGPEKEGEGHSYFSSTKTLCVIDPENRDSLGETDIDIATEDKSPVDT
Method in brief: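 Cell-based read-out of cAMP via a modified cyclic nucleotide-gated channel and membrane potential dye (535/590 nm) in HEK293 cells expressing PDE4 endogenously. Compounds tested up to 22.9 uM final; 100 uM RO 20-1724 reference.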

[4] = molecular target: Cytochrome P450 2C9 (Homo sapiens) (UniProt P11712); test: qHTS Assay for Inhibitors and Substrates of Cytochrome P450 2C9 (AID 883); note: potency is the fitted concentration of half-maximal effect; nearly all actives have a fitted effect of over 60% in size
Cytochrome P450 2C9 (Homo sapiens), sequence (P11712 whole entry, looked up): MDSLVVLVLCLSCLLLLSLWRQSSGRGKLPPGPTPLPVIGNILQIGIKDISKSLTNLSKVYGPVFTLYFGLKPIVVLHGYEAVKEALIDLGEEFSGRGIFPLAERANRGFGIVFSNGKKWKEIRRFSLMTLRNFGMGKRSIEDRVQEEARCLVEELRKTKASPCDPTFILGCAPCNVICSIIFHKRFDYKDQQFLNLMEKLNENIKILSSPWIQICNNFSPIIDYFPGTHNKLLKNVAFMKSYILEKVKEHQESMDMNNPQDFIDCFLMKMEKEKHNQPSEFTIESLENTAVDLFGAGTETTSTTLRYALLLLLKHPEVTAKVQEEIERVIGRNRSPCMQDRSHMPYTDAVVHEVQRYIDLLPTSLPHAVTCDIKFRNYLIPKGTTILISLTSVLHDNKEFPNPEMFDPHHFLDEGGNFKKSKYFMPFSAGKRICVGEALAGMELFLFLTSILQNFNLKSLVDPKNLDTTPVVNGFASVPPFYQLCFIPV
Method in brief: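 10nM CYP2C9 + 100uM Luciferin-H (=KM), 25mM KPO4; cpd 10 min 37C; NADPH regen, 60 min 37C; stop/detect with P450 Glo-Buffer 20 min; luminescence. Norm. to 57uM sulphaphenazole as full inhibition.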

[5] = molecular target: Cytochrome P450 3A4 (Homo sapiens) (UniProt P08684); test: qHTS Assay for Inhibitors and Substrates of Cytochrome P450 3A4 (AID 884); note: potency is the fitted concentration of half-maximal effect; nearly all actives have a fitted effect of over 50% in size
Cytochrome P450 3A4 (Homo sapiens), sequence (P08684 whole entry, looked up): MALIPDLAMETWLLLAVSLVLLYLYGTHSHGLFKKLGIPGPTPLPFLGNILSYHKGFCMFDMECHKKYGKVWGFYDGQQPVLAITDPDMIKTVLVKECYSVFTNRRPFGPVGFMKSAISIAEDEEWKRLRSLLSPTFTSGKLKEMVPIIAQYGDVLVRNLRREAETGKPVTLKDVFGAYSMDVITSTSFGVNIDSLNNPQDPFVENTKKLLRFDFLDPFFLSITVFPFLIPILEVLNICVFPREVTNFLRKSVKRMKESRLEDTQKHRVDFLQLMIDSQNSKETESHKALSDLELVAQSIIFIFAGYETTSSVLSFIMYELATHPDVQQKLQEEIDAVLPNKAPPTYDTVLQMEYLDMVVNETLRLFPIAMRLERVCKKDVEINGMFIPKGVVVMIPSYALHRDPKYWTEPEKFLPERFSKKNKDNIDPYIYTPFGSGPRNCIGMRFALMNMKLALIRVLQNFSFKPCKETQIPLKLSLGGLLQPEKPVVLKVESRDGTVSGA
Method in brief: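 Luminescent readout of luciferin produced by CYP3A4 (20 nM) dealkylation of Luciferin-PPXE, 25 uM (its KM). NADPH-driven reaction ran 60 min at RT after 10 min compound preincubation; data scaled to 57 uM ketoconazole as 100% inhibition.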

[6] = molecular target: Cytochrome P450 3A4 (Homo sapiens) (UniProt P08684); test: qHTS Assay for Activators of Cytochrome P450 3A4 (AID 885); note: nearly all actives have a fitted effect of over 65% in size
Method in brief: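 Luminescent readout of luciferin formed from 25 uM Luciferin-PPXE (KM level) by 20 nM CYP3A4 in 200 mM KPO4, with 60 min NADPH-driven reaction at room temperature after 10 min compound exposure. Ketoconazole (57 uM) defined 100% inhibition.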

[7] = molecular target: Cytochrome P450 2C19 (Homo sapiens) (UniProt P33261); test: qHTS Assay for Inhibitors and Substrates of Cytochrome P450 2C19 (AID 899); note: potency is the fitted concentration of half-maximal effect; nearly all actives have a fitted effect of over 60% in size
Cytochrome P450 2C19 (Homo sapiens), sequence (P33261 whole entry, looked up): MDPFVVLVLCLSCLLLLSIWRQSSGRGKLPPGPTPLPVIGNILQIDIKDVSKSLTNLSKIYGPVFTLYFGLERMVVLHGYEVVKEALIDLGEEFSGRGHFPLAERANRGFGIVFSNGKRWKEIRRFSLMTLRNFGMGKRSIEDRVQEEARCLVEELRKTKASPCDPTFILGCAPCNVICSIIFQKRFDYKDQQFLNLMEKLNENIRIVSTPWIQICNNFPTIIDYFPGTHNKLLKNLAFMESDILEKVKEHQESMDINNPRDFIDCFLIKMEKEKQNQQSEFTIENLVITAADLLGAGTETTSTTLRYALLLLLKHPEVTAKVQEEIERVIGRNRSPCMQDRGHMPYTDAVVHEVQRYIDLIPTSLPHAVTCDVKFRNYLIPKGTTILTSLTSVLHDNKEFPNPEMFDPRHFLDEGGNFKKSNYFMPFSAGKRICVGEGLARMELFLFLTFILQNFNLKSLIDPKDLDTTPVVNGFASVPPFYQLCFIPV
Method in brief: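 Luminescent read-out of luciferin formed from Luciferin-H EGE (10uM, equal to KM). Enzyme 5nM in 50mM KPO4; compound added, 10 min at 37C, then NADPH regenerating system for 60 min at 37C. Full inhibition defined by 57uM ketoconazole.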

[8] = molecular target: Cytochrome P450 2D6 (Homo sapiens) (UniProt P10635); test: qHTS Assay for Inhibitors and Substrates of Cytochrome P450 2D6 (AID 891); note: potency is the fitted concentration of half-maximal effect; nearly all actives have a fitted effect of over 60% in size
Cytochrome P450 2D6 (Homo sapiens), sequence (P10635 whole entry, looked up): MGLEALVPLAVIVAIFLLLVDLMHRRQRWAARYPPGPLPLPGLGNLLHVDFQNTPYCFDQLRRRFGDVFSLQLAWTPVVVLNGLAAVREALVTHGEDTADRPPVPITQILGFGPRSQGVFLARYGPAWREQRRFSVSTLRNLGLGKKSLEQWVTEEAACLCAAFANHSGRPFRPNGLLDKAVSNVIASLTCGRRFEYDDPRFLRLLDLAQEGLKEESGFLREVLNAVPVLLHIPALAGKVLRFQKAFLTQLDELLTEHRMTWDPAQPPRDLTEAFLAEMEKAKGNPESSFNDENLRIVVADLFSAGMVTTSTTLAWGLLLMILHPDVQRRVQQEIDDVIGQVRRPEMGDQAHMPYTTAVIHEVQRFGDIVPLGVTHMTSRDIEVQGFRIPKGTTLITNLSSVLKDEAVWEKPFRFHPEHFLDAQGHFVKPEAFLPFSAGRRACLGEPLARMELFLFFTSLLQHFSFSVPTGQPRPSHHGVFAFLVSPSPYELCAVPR
Method in brief: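 Luminescent read-out of luciferin formed by 5 nM human CYP2D6 demethylating 30 uM Luciferin-ME EGE (Km level) over 60 min at room temperature after NADPH regeneration addition. Data normalized to full inhibition by 1.43 uM quinidine.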

Row | Structure (SMILES) | Potency [1] | Potency [2] | Potency [3] | Potency [4] | Potency [5] | Potency [6] | Potency [7] | Potency [8]
1 | COC(=O)[C@@]1(Cc2ccc(F)cc2)[C@H]2c3cc(C(=O)N4CCCC4)n(Cc4ccc(C)o4)c3C[C@H]2CN1C(=O)c1ccccc1 | 10 µM (active) | inactive | inactive | 3.98 µM (active) | 3.16 µM (active) | inactive | 5.01 µM (active) | 
2 | CCCC1(C(=O)OC)C=C2C(=C(c3ccccc3)C(=O)C2C)CN1 (stereo unspecified) | 15.8 µM (active) | inactive | inactive | 5.01 µM (active) |  | inactive | 7.94 µM (active) | 
3 | COC(=O)[C@@]1(Cc2ccc(OC)cc2)[C@H]2c3cc(C(=O)N4CCCC4)n(CCc4c[nH]c5cc(F)ccc45)c3C[C@H]2CN1C(=O)c1ccccc1 | 39.8 µM (active) | inactive | inactive | 3.16 µM (active) | 1.26 µM (active) | inactive | 3.98 µM (active) | 
4 | COC(=O)[C@@]1(Cc2ccc(F)cc2)[C@H]2c3cc(C(=O)N4CCCC4)n(CCN4CNCC4=O)c3C[C@H]2CN1C(=O)c1ccccc1 | 15.8 µM (active) | inactive | inactive | 7.94 µM (active) | 2 µM (active) | inactive |  | 
5 | O=C(Nc1ccc2ccccc2c1)[C@@H]1C[C@H]1[C@@H](NP(=O)(c1ccccc1)c1ccccc1)c1ccccc1 | 20 µM (active) | inactive | inactive |  |  |  |  | 
6 | C[C@@H](C(=O)NCc1cccc2ccccc12)[C@H]1C[C@]1(C)[C@H](NC(=O)OCc1ccccc1)c1ccccc1 | 25.1 µM (active) | inactive | inactive | 3.16 µM (active) | 0.398 µM (active) |  | 2.51 µM (active) | 
7 | CCCC/C=C/C(NC(=O)c1ccc(-c2ccccc2)cc1)c1ccccc1 (stereo unspecified) | 15.8 µM (active) | inactive | inactive |  |  |  |  | 
8 | O=C(NCCc1c[nH]c2ccccc12)[C@@H]1C[C@H]1[C@@H](NP(=O)(c1ccccc1)c1ccccc1)c1ccccc1 | 15.8 µM (active) | inactive | inactive | 0.251 µM (active) | 1.26 µM (active) | inactive | 6.31 µM (active) | 
9 | CCC#CCOCC(=O)Nc1ccccc1 | 25.1 µM (active) | inactive | inactive |  |  |  |  | 
10 | COC(=O)[C@@]1(Cc2ccc(OC)cc2)[C@H]2c3cc(C(=O)N4CCCC4)n(Cc4c(CO)[nH]cc(C)c4=O)c3C[C@H]2CN1C(=O)c1ccccc1 | 25.1 µM (active) | inactive | inactive |  |  |  |  | 
11 | CC1(C)S[C@@H]2[C@@H](NC(=O)[C@@H](N)c3ccccc3)C(=O)N2[C@H]1C(=O)O | inactive | inactive | inactive |  |  |  |  | 
12 | CC1=C(C(=O)OCc2ccccc2)C(c2ccc(Cl)cc2)NC(=O)N1CCCCCC(=O)O (stereo unspecified) | 25.1 µM (active) | inactive | inactive |  |  |  |  | 
13 | COC(=O)[C@@]1(Cc2ccc(F)cc2)[C@H]2c3cc(C(=O)N4CCCC4)n(Cc4ccccn4)c3C[C@H]2CN1C(=O)c1ccccc1 | 20 µM (active) | inactive | inactive | 2 µM (active) |  | inactive |  | 
14 | C[C@@]1(C(NC(=O)c2ccc(-c3ccccc3)cc2)c2ccc(Cl)cc2)C[C@H]1C1CCCCC1 (stereo partly specified) | inactive | inactive | inactive |  |  |  |  | 
15 | COC(=O)C1CC1C(NC(=O)[C@H]1CCCCN1)c1ccccc1 (stereo partly specified) | inactive | inactive | inactive |  |  |  |  | 
16 | Cc1cc(C(=O)N[C@H](c2ccccc2)[C@@]2(C)C[C@@H]2[C@@H](C)C(=O)Nc2ccc3ccccc3c2)n(C)n1 | 20 µM (active) | inactive | inactive | 7.94 µM (active) | 0.794 µM (active) | inactive |  | 39.8 nM (active)
17 | COC(=O)[C@@]1(Cc2ccccc2)[C@H]2c3cc(C(=O)N4CCCC4)n(Cc4ccc(OC)c(OC)c4)c3C[C@H]2CN1C(=O)c1ccccc1 | inactive | inactive | inactive |  | 1.26 µM (active) | inactive |  | 
18 | CCCC[C@H]1C[C@@H]1[C@@H]1N(P(=O)(c2ccccc2)c2ccccc2)C[C@@](O)(c2ccccc2)CC12CC2 | inactive | inactive | inactive |  | 2 µM (active) | inactive |  | 
19 | C[C@@H](C(=O)Nc1ccc2ccccc2c1)[C@@H]1C[C@@]1(C)[C@@H](N)c1ccccc1 | 15.8 µM (active) | inactive | inactive |  | 7.94 µM (active) | inactive |  | 
20 | C[C@@H](C(=O)Nc1ccc2ccccc2c1)[C@H]1C[C@]1(C)[C@H](NC(=O)Oc1ccc(F)cc1)c1ccccc1 | inactive | inactive | inactive |  | 0.794 µM (active) | inactive |  | 2510 nM (active)
21 | Cc1cc(CNC(=O)[C@@H]2C[C@H]2[C@@H](NP(=O)(c2ccccc2)c2ccccc2)c2ccccc2)nn1C | inactive | inactive | inactive |  | 0.398 µM (active) | inactive |  | 
